Assay results from PubChem BioAssay AID1159580 (chemical genetic matrix, 2015).
Among all 5,500 compounds or so, about 2,000 (36%) were called active. Inconclusive results (about 18%) are left out. Cut-off read from the data, not from the text of the source: active = normalized growth mostly below about 0.91 (no sharp cut-off); inconclusive = no clear call, values can overlap the other calls; inactive = mostly above about 0.92. This is one part of the list.

Assay: chemical genetic growth profiling, strain panel (AID 1159580);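 note: tested at 20 µM; growth read once vehicle control cultures reached saturation at 30 °C; 1 = growth at the plate median or of vehicle wells; lower values mean less growth of the strain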
Conditions: growth OD

Measured: normalized growth

COc1cc(C)c2c(=O)c3c(O)cc(O)cc3oc2c1
active: S. cerevisiae deletion strains, locus YDL192W, strain arf1, stronger effect = lower value 0.891 | S. cerevisiae deletion strains, locus YDR318W, strain mcm21, stronger effect = lower value 0.906 | S. cerevisiae deletion strains, locus YDR502C, strain sam2, stronger effect = lower value 0.92 | S. cerevisiae deletion strains, locus YGL086W, strain mad1, stronger effect = lower value 0.904 | S. cerevisiae deletion strains, locus YGR252W, strain gcn5, stronger effect = lower value 0.764 | S. cerevisiae deletion strains, locus YHR079C, strain IRE1 (second series), stronger effect = lower value 0.925 | S. cerevisiae deletion strains, locus YHR200W, strain rpn10, stronger effect = lower value 0.904 | S. cerevisiae deletion strains, locus YKR001C, strain vps1, stronger effect = lower value 0.871 | S. cerevisiae deletion strains, locus YLR418C, strain cdc73, stronger effect = lower value 0.815 | S. cerevisiae deletion strains, locus YML032C, strain rad52, stronger effect = lower value 0.829 | S. cerevisiae deletion strains, locus YMR223W, strain ubp8, stronger effect = lower value 0.884 | S. cerevisiae deletion strains, locus YNL233W, strain BNI4, stronger effect = lower value 0.86 | S. cerevisiae deletion strains, locus YNL250W, strain rad50, stronger effect = lower value 0.889 | S. cerevisiae deletion strains, locus YNL307C, strain MCK1, stronger effect = lower value 0.868 | S. cerevisiae deletion strains, locus YOL147C, strain pex11, stronger effect = lower value 0.923 | S. cerevisiae deletion strains, locus YPR163C, strain tif3, stronger effect = lower value 0.896 | S. cerevisiae deletion strains, locus YPR167C, strain met16, stronger effect = lower value 0.883
inactive: S. cerevisiae deletion strains, locus YBR021W, strain FUR4, stronger effect = lower value 0.936 | S. cerevisiae deletion strains, locus YBR229C, strain ROT2, stronger effect = lower value 0.975 | S. cerevisiae deletion strains, locus YCL029C, strain bik1, stronger effect = lower value 0.95 | S. cerevisiae deletion strains, locus YDL035C, strain GPR1, stronger effect = lower value 0.994 | S. cerevisiae deletion strains, locus YDL074C, strain BRE1, stronger effect = lower value 0.95 | S. cerevisiae deletion strains, locus YDL101C, strain DUN1, stronger effect = lower value 0.974 | S. cerevisiae deletion strains, locus YDL185W, strain tfp1, stronger effect = lower value 0.955 | S. cerevisiae deletion strains, locus YDR101C, strain arx1, stronger effect = lower value 0.943 | S. cerevisiae deletion strains, locus YDR162C, strain NBP2, stronger effect = lower value 0.967 | S. cerevisiae deletion strains, locus YDR388W, stronger effect = lower value 0.941 | S. cerevisiae deletion strains, locus YEL061C, strain CIN8, stronger effect = lower value 1.02 | S. cerevisiae deletion strains, locus YER110C, stronger effect = lower value 0.948 | S. cerevisiae deletion strains, locus YER167W, strain BCK2, stronger effect = lower value 0.983 | S. cerevisiae deletion strains, locus YGL078C, strain dbp3, stronger effect = lower value 0.946 | S. cerevisiae deletion strains, locus YGL248W, strain PDE1, stronger effect = lower value 0.934 | S. cerevisiae deletion strains, locus YGR135W, strain pre9, stronger effect = lower value 0.93 | S. cerevisiae deletion strains, locus YHR094C, strain hxt1, stronger effect = lower value 0.961 | S. cerevisiae deletion strains, locus YHR129C, strain ARP1, stronger effect = lower value 0.995 | S. cerevisiae deletion strains, locus YIL066C, strain RNR3, stronger effect = lower value 0.986 | S. cerevisiae deletion strains, locus YIL073C, strain SPO22, stronger effect = lower value 0.923 | S. cerevisiae deletion strains, locus YIL125W, strain kgd1, stronger effect = lower value 0.957 | S. cerevisiae deletion strains, locus YIR030C, strain dcg1, stronger effect = lower value 0.953 | S. cerevisiae deletion strains, locus YJL095W, strain BCK1, stronger effect = lower value 0.829 | S. cerevisiae deletion strains, locus YJL134W, strain LCB3, stronger effect = lower value 0.981 | S. cerevisiae deletion strains, locus YJL168C, strain set2, stronger effect = lower value 0.975 | S. cerevisiae deletion strains, locus YJL187C, strain SWE1 (second series), stronger effect = lower value 0.953 | S. cerevisiae deletion strains, locus YJR043C, strain POL32, stronger effect = lower value 0.979 | S. cerevisiae deletion strains, locus YKL009W, strain mrt4, stronger effect = lower value 0.911 | S. cerevisiae deletion strains, locus YKL068W, stronger effect = lower value 0.971 | S. cerevisiae deletion strains, locus YKL085W, strain MDH1 (second series), stronger effect = lower value 0.952 | S. cerevisiae deletion strains, locus YKL085W, strain MDH1, stronger effect = lower value 0.952 | S. cerevisiae deletion strains, locus YKL190W, strain CNB1, stronger effect = lower value 1 | S. cerevisiae deletion strains, locus YLR039C, strain RIC1, stronger effect = lower value 0.865 | S. cerevisiae deletion strains, locus YLR058C, strain SHM2, stronger effect = lower value 0.941 | S. cerevisiae deletion strains, locus YLR102C, strain apc9, stronger effect = lower value 0.969 | S. cerevisiae deletion strains, locus YLR262C, strain YPT6, stronger effect = lower value 0.846 | S. cerevisiae deletion strains, locus YLR268W, strain sec22, stronger effect = lower value 0.941 | S. cerevisiae deletion strains, locus YLR330W, strain CHS5, stronger effect = lower value 0.973 | S. cerevisiae deletion strains, locus YLR371W, strain rom2, stronger effect = lower value 0.936 | S. cerevisiae deletion strains, locus YML016C, strain PPZ1, stronger effect = lower value 0.974 | S. cerevisiae deletion strains, locus YML124C, strain tub3, stronger effect = lower value 0.967 | S. cerevisiae deletion strains, locus YMR078C, strain ctf18, stronger effect = lower value 0.954 | S. cerevisiae deletion strains, locus YMR263W, strain SAP30, stronger effect = lower value 0.979 | S. cerevisiae deletion strains, locus YMR307W, strain GAS1, stronger effect = lower value 0.752 | S. cerevisiae deletion strains, locus YNL067W, strain RPL9B, stronger effect = lower value 0.992 | S. cerevisiae deletion strains, locus YNL128W, strain TEP1, stronger effect = lower value 0.985 | S. cerevisiae deletion strains, locus YNL153C, strain GIM3, stronger effect = lower value 0.989 | S. cerevisiae deletion strains, locus YNL271C, strain bni1, stronger effect = lower value 0.953 | S. cerevisiae deletion strains, locus YNL298W, strain CLA4, stronger effect = lower value 0.962 | S. cerevisiae deletion strains, locus YNR052C, strain pop2, stronger effect = lower value 0.933 | S. cerevisiae deletion strains, locus YOL012C, strain htz1 0.866 | S. cerevisiae deletion strains, locus YOR061W, strain CKA2, stronger effect = lower value 0.982 | S. cerevisiae deletion strains, locus YOR069W, strain VPS5, stronger effect = lower value 0.997 | S. cerevisiae deletion strains, locus YOR136W, strain idh2, stronger effect = lower value 0.925 | S. cerevisiae deletion strains, locus YOR144C, strain elg1, stronger effect = lower value 0.954 | S. cerevisiae deletion strains, locus YOR184W, strain ser1, stronger effect = lower value 0.918 | S. cerevisiae deletion strains, locus YOR316C, strain cot1, stronger effect = lower value 0.96 | S. cerevisiae deletion strains, locus YPR119W, strain clb2, stronger effect = lower value 0.956 | S. cerevisiae deletion strains, locus YPR141C, strain kar3, stronger effect = lower value 0.958 | S. cerevisiae deletion strains, strain wtn01, stronger effect = lower value 0.919 | S. cerevisiae strains, strain wild type, stronger effect = lower value 0.932
